Results as given in PubChem BioAssay (Tox21).
Records with an inconclusive call do not appear. Calls of active or inactive are those of the source. Unless noted, calls come from the whole dose curve; as a rule, active = well fitted cell-killing curve with a large enough effect in the repeat runs; inconclusive = weak or mixed curves, or effect the other way; inactive = no such curve, though single readings can be large or run the other way.

Target: Retinoic acid receptor RXR-alpha (Homo sapiens) (UniProt P19793)
Sequence (P19793 whole entry, looked up): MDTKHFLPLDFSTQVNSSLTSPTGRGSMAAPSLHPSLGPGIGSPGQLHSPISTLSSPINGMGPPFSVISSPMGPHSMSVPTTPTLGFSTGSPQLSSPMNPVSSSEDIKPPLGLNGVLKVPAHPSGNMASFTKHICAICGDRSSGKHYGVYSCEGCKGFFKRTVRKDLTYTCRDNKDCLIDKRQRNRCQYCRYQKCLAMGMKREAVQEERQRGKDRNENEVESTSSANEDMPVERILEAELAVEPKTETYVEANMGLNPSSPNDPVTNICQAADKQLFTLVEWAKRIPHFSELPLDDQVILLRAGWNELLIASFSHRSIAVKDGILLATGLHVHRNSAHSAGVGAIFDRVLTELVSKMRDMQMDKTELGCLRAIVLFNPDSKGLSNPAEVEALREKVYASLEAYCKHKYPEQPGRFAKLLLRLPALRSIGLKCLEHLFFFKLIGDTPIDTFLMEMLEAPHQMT
Assay: qHTS assay to identify small molecule agonists of the RXR signaling pathway (AID 1159527; calls by dose curve; note: nearly all actives have a fitted effect of over 35% in size)
Conditions: HEK293T RXRa-UAS-bla, beta-lactamase ratio, 16 h; series mostly up to 76.8 µM; activation: at the top concentration
Procedure, shortened: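 GeneBLAzer RXR-alpha-UAS-bla HEK 293T cells in medium with 2% charcoal-stripped FBS, pre-incubated 5 hr at 37 C, then exposed to compounds 16 hr. Beta-lactamase reporter read by FRET substrate, 2 hr room temperature, 460/530 nm emission.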
% is set by controls: 0 for no effect and ±100 for the full control effect.

| SMILES | activation |
| --- | --- |
| O=C1CCCCC1Cl (stereo not given) | -7.79% (inactive) |
| ClCCN1CCCC1 | 5.45% [at 35.3 µM] (inactive) |
| COC(=O)c1ccccc1CS(=O)(=O)NC(=O)Nc1nc(OC)cc(OC)n1 | 1.96% (inactive) |
| COC1=CC(=O)O[C@@H](/C=C/c2ccccc2)C1 | 0.781% (inactive) |
| Cc1cc(OC(=O)N(C)C)nn1C(=O)N(C)C | -7.67% (inactive) |
| O=C(Cl)c1ccccc1 | 0.926% (inactive) |
| CCN[C@@H](C)Cc1cccc(C(F)(F)F)c1 | -18.1% [at 35.3 µM] (inactive) |
| CCNP(=S)(OC)O/C(C)=C/C(=O)OC(C)C (stereo not given) | 0.362% (inactive) |
| C=CCCC#N | -6.57% (inactive) |
| O=[N+]([O-])c1cccc(CCl)c1 | -3.97% (inactive) |
| COc1cccc(C=O)c1 | 5.61% (inactive) |
| COc1ccccc1OC | 5.29% (inactive) |
| CCCCCCCCBr | -3.92% (inactive) |
| C1CN2CCC1CC2 | 3.94% [at 35.3 µM] (inactive) |
| ClCCCCCCCl | 10.8% (inactive) |
| C=CCN1CC[C@]23CCCC[C@H]2[C@H]1Cc1ccc(O)cc13 | 5.18% [at 35.3 µM] (inactive) |
| NC(=O)CS(=O)C(c1ccccc1)c1ccccc1 (stereo not given) | -0.221% [at 35.3 µM] (inactive) |
| CC(C)(C)NC[C@H](O)c1ccc(O)cc1Cl | 1.54% [at 35.3 µM] (inactive) |

| SMILES | activation |
| --- | --- |
| CC(C)(C1CCC(O)CC1)C1CCC(O)CC1 (stereo not given) | 6.71% (inactive) |
| CCCCOC(C)=O | -3.28% (inactive) |
| O=C(NC(O)C(Cl)(Cl)Cl)NC(O)C(Cl)(Cl)Cl (stereo not given) | 2.78% [at 35.3 µM] (inactive) |
| O=CCCl | 9.25% (inactive) |
| C=CCc1cc(OC)c2c(c1)OCO2 | 17.7% (inactive) |
| O=c1[nH]c2ccccc2n1C1CCNCC1 | -0.956% [at 35.3 µM] (inactive) |
| CNC(=O)NC(O)C(Cl)(Cl)Cl (stereo not given) | 7.1% [at 35.3 µM] (inactive) |
| CCOP(=S)(OCC)SCCl | -17.2% (inactive) |
| O=C(Cl)C(Cl)(Cl)Cl | -15.5% (inactive) |
| COc1cccc([C@@]2(O)CCCC[C@@H]2CN(C)C)c1 | -0.755% [at 35.3 µM] (inactive) |
| NC1(c2ccccc2)CCCCC1 | -9.69% (inactive) |
| Cc1cccc2sc3nncn3c12 | 12.8% (inactive) |
| CCc1cc(OC)c(C[C@H](C)N)cc1OC | -2.14% (inactive) |
| CCOC(=O)c1ncn2c1CN(C)C(=O)c1c(I)cccc1-2 | 7.06% [at 35.3 µM] (inactive) |
| BrCc1ccc(Br)cc1 | -9.95% (inactive) |
| Clc1ccc(C(Cl)(Cl)Cl)cn1 | 5.02% (inactive) |
| CCNc1nc(Cl)nc(NC(C)(C)C)n1 | 8.7% (inactive) |

Tested on: not listed separately
Assay: qHTS assay to identify small molecule agonists of the RXR signaling pathway - cell viability counter screen (AID 1159529); note: nearly all actives have a fitted effect of over 50% in size
Conditions: RXR-alpha-bla HEK293T viability, CellTiter-Glo, 16 h; series mostly up to 76.8 µM; activity change, negative = cytotoxicity: at the top concentration
Procedure, shortened: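 RXR-alpha-UAS-bla HEK 293T cells in medium with 2% charcoal-stripped FBS were preincubated 5 hr, then exposed to compounds for 16 hr at 37 C. Viability was read as CellTiter-Glo luminescence after 30 min at room temperature.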

| SMILES | activity change, negative = cytotoxicity |
| --- | --- |
| O=C1CCCCC1Cl (stereo not given) | -0.263% (inactive) |
| ClCCN1CCCC1 | -2.48% [at 35.3 µM] (inactive) |
| COC(=O)c1ccccc1CS(=O)(=O)NC(=O)Nc1nc(OC)cc(OC)n1 | 1.07% (inactive) |
| COC1=CC(=O)O[C@@H](/C=C/c2ccccc2)C1 | -11.9% (inactive) |
| Cc1cc(OC(=O)N(C)C)nn1C(=O)N(C)C | 3.61% (inactive) |
| O=C(Cl)c1ccccc1 | 3.12% (inactive) |
| CCN[C@@H](C)Cc1cccc(C(F)(F)F)c1 | -17.8% [at 35.3 µM] (inactive) |
| CCNP(=S)(OC)O/C(C)=C/C(=O)OC(C)C (stereo not given) | -11.8% (inactive) |
| C=CCCC#N | 13.8% (inactive) |
| O=[N+]([O-])c1cccc(CCl)c1 | -8.22% (inactive) |
| COc1cccc(C=O)c1 | 6.61% (inactive) |
| COc1ccccc1OC | 0.0052% (inactive) |
| CCCCCCCCBr | -1.19% (inactive) |
| C1CN2CCC1CC2 | 4.08% [at 35.3 µM] (inactive) |
| ClCCCCCCCl | -1.01% (inactive) |
| C=CCN1CC[C@]23CCCC[C@H]2[C@H]1Cc1ccc(O)cc13 | -4.09% [at 35.3 µM] (inactive) |
| NC(=O)CS(=O)C(c1ccccc1)c1ccccc1 (stereo not given) | 2.36% [at 35.3 µM] (inactive) |
| CC(C)(C)NC[C@H](O)c1ccc(O)cc1Cl | 9.56% [at 35.3 µM] (inactive) |

| SMILES | activity change, negative = cytotoxicity |
| --- | --- |
| CC(C)(C1CCC(O)CC1)C1CCC(O)CC1 (stereo not given) | -13% (inactive) |
| CCCCOC(C)=O | 0.738% (inactive) |
| O=C(NC(O)C(Cl)(Cl)Cl)NC(O)C(Cl)(Cl)Cl (stereo not given) | 4.64% [at 35.3 µM] (inactive) |
| O=CCCl | 6.51% (inactive) |
| C=CCc1cc(OC)c2c(c1)OCO2 | 4.31% (inactive) |
| O=c1[nH]c2ccccc2n1C1CCNCC1 | -7% [at 35.3 µM] (inactive) |
| CNC(=O)NC(O)C(Cl)(Cl)Cl (stereo not given) | -0.149% [at 35.3 µM] (inactive) |
| CCOP(=S)(OCC)SCCl | 1.74% (inactive) |
| O=C(Cl)C(Cl)(Cl)Cl | -0.988% (inactive) |
| COc1cccc([C@@]2(O)CCCC[C@@H]2CN(C)C)c1 | -3.43% [at 35.3 µM] (inactive) |
| NC1(c2ccccc2)CCCCC1 | 1.66% (inactive) |
| Cc1cccc2sc3nncn3c12 | -0.397% (inactive) |
| CCc1cc(OC)c(C[C@H](C)N)cc1OC | -6.83% (inactive) |
| CCOC(=O)c1ncn2c1CN(C)C(=O)c1c(I)cccc1-2 | 2.25% [at 35.3 µM] (inactive) |
| BrCc1ccc(Br)cc1 | -0.585% (inactive) |
| Clc1ccc(C(Cl)(Cl)Cl)cn1 | 3.28% (inactive) |
| CCNc1nc(Cl)nc(NC(C)(C)C)n1 | -3.62% (inactive) |
